# Data reported in PubChem BioAssay AID1851 (National Center for Advancing Translational Sciences (NCATS), 2009).
# In all, about 16,000 compounds went through this assay and about 4,000 (25%) were called active. Another 26% or so got no clear call; they are omitted. Only a sample is shown. Values without a mark were called inactive. Calls come from the whole dose curve; as a rule, active = well fitted curve in the direction sought with a large enough effect; inconclusive = small, poorly fitted or top-dose-only effect, or effect the other way; inactive = no such curve, though single readings can be large or run the other way.
# Molecular target: Cytochrome P450 2C9 (Homo sapiens) (UniProt P11712)
# Sequence (P11712 whole entry, looked up): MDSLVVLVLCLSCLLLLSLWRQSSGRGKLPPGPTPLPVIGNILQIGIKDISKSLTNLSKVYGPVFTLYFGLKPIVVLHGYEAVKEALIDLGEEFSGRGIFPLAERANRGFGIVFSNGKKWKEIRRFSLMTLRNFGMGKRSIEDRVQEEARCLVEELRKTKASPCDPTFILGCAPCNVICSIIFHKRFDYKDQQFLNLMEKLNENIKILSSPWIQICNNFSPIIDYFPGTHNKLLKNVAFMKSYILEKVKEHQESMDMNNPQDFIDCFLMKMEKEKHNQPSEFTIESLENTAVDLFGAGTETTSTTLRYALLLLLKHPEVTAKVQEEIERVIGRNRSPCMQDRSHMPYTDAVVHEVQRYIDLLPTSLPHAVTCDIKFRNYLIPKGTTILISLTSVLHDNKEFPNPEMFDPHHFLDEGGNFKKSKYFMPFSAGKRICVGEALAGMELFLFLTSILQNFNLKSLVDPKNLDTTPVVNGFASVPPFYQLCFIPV
# Test: Cytochrome panel assay with activity outcomes
# Details: recombinant CYP, pro-luciferin dealkylation, luminescence, p450-cyp2c9; series mostly up to 57.1 µM; activity, negative = inhibition: at the top concentration
# % is set by controls: 0 for no effect and ±100 for the full control effect.
SMILES,"activity, negative = inhibition",AC50
O=C1N=C(N2CCOCC2)S/C1=C\C=C/c1ccccc1,-8.55%,
COc1ccc2nc(N)sc2c1,-0.783%,
O=C1CCCC=C1[C@H](CCc1ccccc1)OC(=O)c1ccc(Br)cc1,,3.16 µM (active)
COc1cccc(-c2nccc(NCc3cccnc3)n2)c1,0.577% [at 2.29 µM],
O=C(Nc1cc2ccccc2oc1=O)C1CCCCC1,,inactive
O=C(c1cccc(F)c1)N1CCC2(CC1)CN(c1ccncc1)C2,,5.01 µM (active)
O=C(CC1CCCCC1)N1CCC(c2nc(-c3ccc(S(=O)(=O)N4CCCC4)cc3)no2)CC1,,7.94 µM (active)
CC1=C(C(=O)O)N2C(=O)[C@@H](NC(=O)[C@@H](N)C3=CCC=CC3)[C@@H]2SC1,11.2%,
COc1ccc(C(=O)N2CC3(CC(c4cccc([N+](=O)[O-])c4)=NO3)C[C@H]2C(=O)NCC(N)=O)cc1 (stereo not given in full),-29.6%,
O=C(CN(Cc1ccccc1Cl)C(=O)c1ccc(CN2CCOCC2)o1)NCC1CCCO1 (stereo not given),-3.33%,
O=C(O)CC(c1ccccc1)n1cnnn1 (stereo not given),-6.07%,
CCCCNC(=O)C1CC(=O)N(CCC(C)C)C1 (stereo not given),-21.3%,
Cc1cn(CC[C@H](N)C(=O)O)c(=O)[nH]c1=O,23.1% [at 11.4 µM],
CCC(=O)NNC(=O)CCC(=O)Nc1ccccc1,-5.57%,
COc1ccc(C2(C(=O)N3CCOCC3)CCCC2)cc1,-17.7%,
O=c1c(-c2cccs2)nc2cncnc2n1Cc1ccccc1,,1.26 µM (active)
CN1CCc2c(sc3c2c(=O)n(-c2ccccc2)c2nncn32)C1,,inactive
COc1cc([C@@H](O)CO)ccc1OS(=O)(=O)O,-22.5%,
C(/C=C\c1ccccc1)=Nc1ccc2c(c1)Cc1ccccc1-2,-24.1% [at 11.4 µM],
Cn1cccc1C(=O)N1CCC2(CC1)CCN(c1ccncc1)CC2,-17.9%,
CCNc1ncc2nc(-c3cn(C)c4ccccc34)c(=O)n(CCC#N)c2n1,-3.8%,
CC1(CC(=O)O)O[C@H]2CCCCC[C@H]2O1 (stereo not given in full) (tested in a mixture with another compound),1.04% [at 11.4 µM],
COc1ccc(CN2C(=O)CN(C3CCCCCC3)C(=O)C2c2ccc(OC)c(OC)c2)cc1 (stereo not given),,11.2 µM (active)
COc1ccc(CNC(=O)c2cnc(C)cn2)cc1,,35.5 µM (active)
CC(C)=NOC[C@@H](O)COCc1ccco1,0.0785% [at 11.4 µM],
CSc1ncnc2c1ncn2[C@@H]1O[C@@H](CO)[C@H](O)O[C@@H]1O,1.22% [at 11.4 µM],
C/C(CCN1CCc2nc(-c3ccccc3)c(-c3ccccc3)cc2C1)=N\O[C@@H](C)c1cn([C@H](CO)Cc2ccccc2)nn1,-23.3% [at 11.4 µM],
CCSC1=C(C#N)C2(CCCCC2)C(C#N)=C(N)N1,,2.82 µM (active)

SMILES,"activity, negative = inhibition",AC50
COC(=O)c1sccc1-c1ccc(C(=O)Nc2cccc(Cl)c2)o1,,10 µM (active)
CC(=O)NC(CCS(C)(=O)=O)C(=O)Nc1c(F)cccc1F (stereo not given),-3.82%,
COc1ccccc1CNc1ccnc(-c2cccc(C#N)c2)n1,-24.8% [at 2.29 µM],
O=C(Nc1ccc(-c2cn3ccccc3n2)cc1)c1cc(Br)ccc1O,-1.72% [at 11.4 µM],
Cc1ccc(Oc2cc(N3CCOCC3)nc(-c3ccccc3)n2)cc1,,17.8 µM (active)
O=C(Nc1ccc2oc(-c3ccccc3F)nc2c1)c1ccc2c(c1)OCCO2,,8.91 µM (active)
O=C(Cn1nc(C(F)F)cc1C(F)F)N/N=C/c1ccc2c(c1)OCO2,-10%,
Cc1ccc2nc(NC(=O)CSc3nc4c(c(=O)n3C)SC(C)C4)sc2c1 (stereo not given),,1.78 µM (active)
CCOC(=O)C1CCCN(C(=O)CSCc2ccccc2)C1 (stereo not given),,10 µM (active)
CCSc1ncc(/C=N/Nc2ccc(F)cc2)n1C,,12.6 µM (active)
CCCCSC(=S)N(C)C1CCS(=O)(=O)C1 (stereo not given),,17.8 µM (active)
Cc1ccc(C)c(NC(=S)N(CCc2nc3cc(C)c(C)cc3[nH]2)Cc2cccnc2)c1,,3.98 µM (active)
CC1=c2c(oc3cc(O)c(Nc4c(C)cc(O)cc4O)c(C)c23)=CC(=O)C1=Nc1c(C)cc(O)cc1O,,3.16 µM (active)
Cc1onc(-c2c(Cl)cccc2Cl)c1C(=O)N1CCc2ccccc2C1,,3.16 µM (active)
C[C@H]1CN(S(=O)(=O)c2cccc3cnccc23)CCN1,9.32%,
O=C(NC(NCc1ccccc1)C(Cl)(Cl)Cl)c1cccnc1 (stereo not given),,14.1 µM (active)
C/C(=N\NC(=O)CC1N=C(Cc2ccccc2)NNC1=O)c1ccc(Cl)cc1Cl (stereo not given),-30%,
COc1ccc(CNC(=O)C2CC(c3ccc(OC)cc3)=NO2)cc1 (stereo not given),16.9%,
CCOc1ccc2[nH]c(=O)c(CN(CCc3ccccc3)C(=O)N3CCOCC3)cc2c1,,7.08 µM (active)
Cc1ccc(CC(=O)N2CCN(c3cccc(C(F)(F)F)c3)CC2)cc1,,14.1 µM (active)
CCN1CCN(c2nc3c(c(=O)[nH]c(=O)n3C)n2CCCSc2ncccn2)CC1,-17%,
CC(C)n1nnc2ccccc2c1=O,-24.8%,
CCCS(=O)(=O)N1CCCC(C(=O)N2CCN(C(=O)OCC)CC2)C1 (stereo not given),-19.7%,
Cc1cnc(CNc2ncnc3ccc(-c4ccccc4Cl)cc23)cn1,-25% [at 2.29 µM],
COc1ccc(C(=O)NC(CO)c2nnc(SCc3ccc(Cl)c(Cl)c3)n2C)cc1 (stereo not given),,14.1 µM (active)
CCOC(=O)C1=C(O)C(=O)N(Cc2ccccc2)C1,,3.98 µM (active)
COc1ccccc1NC(=O)C(C/C=C(\C)Cl)C(C)=O (stereo not given),-5.41%,
